# Measurements reported in PubChem BioAssay AID504834 (National Center for Advancing Translational Sciences (NCATS), 2011).
# In all, about 320,000 compounds went through this assay and about 22,000 (6.9%) were called active. Not shown: some 27% with an inconclusive outcome. The call rests on the fitted dose curve; in most records, active means well fitted inhibition curve with a large enough effect; inconclusive means small, poorly fitted or top-dose-only effect, or another doubt; inactive means no such curve, though single readings can be large or run the other way. Shown is part of a subset that was picked to be rich in actives. Entries that show only a call come without a potency.
# Assay: Primary qHTS for delayed death inhibitors of the malarial parasite plastid, 96 hour incubation
# Details: P. falciparum luciferase reporter growth; series mostly up to 28.7 µM
# Summary of the method: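 Readout is luminescence from an integrated firefly luciferase in P. falciparum. Red cells, 2% hematocrit and 0.05% parasitemia final, were cultured with compound through two parasite generations (96 hours) at 37 C, 5% CO2.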
# Potency means the concentration at half of the fitted maximal effect.
row,SMILES,Potency
1,CC(=O)CC[C@@H](C)O[C@@H]1OC(C)[C@H](O)CC1O (stereo partly specified),inactive
2,Cc1c(Cl)cccc1NC(=O)NCCCN1CCCC1=O,inactive
3,Cc1ccc(S(=O)(=O)NNC(=S)NC(C)(C)C)cc1,inactive
4,Cn1c(=O)cc(SCC(=O)N2CCN(C(=O)c3ccco3)CC2)c2ccccc21,inactive
5,NC(=O)C1CCCN(CC(=O)N2CCN(c3ccccc3)CC2)C1 (stereo unspecified),inactive
6,Cn1cnc([N+](=O)[O-])c1Sc1ccccc1,11.7 µM (active)
7,CN(CC(=O)Nc1ccccc1C(F)(F)F)C(=O)Cc1ccccc1F,inactive
8,CCOC(=O)C1=C(CN2CCCCCC2)NC(=O)NC1c1cccc([N+](=O)[O-])c1 (stereo unspecified),inactive
9,Cc1nc2sc3c(c2c(=O)n1NC(=O)CCl)CCCC3,inactive
10,CN(C)c1ccc(-c2nnc(-c3cccnc3)o2)cc1,inactive
11,CCOC(=O)C1=C(c2ccccc2)NC(=O)NC1c1cc(OCC)c(O)c([N+](=O)[O-])c1 (stereo unspecified),inactive
12,Cc1ccc2nc(COc3ccc(N(C)S(=O)(=O)c4ccccc4)cc3)cc(=O)n2c1,10.4 µM (active)
13,COc1ccc(C(=O)CCc2ccccc2O)c(OC)c1,inactive
14,Cc1ccc(NC(=O)Cn2nnc(C(=O)NCc3ccco3)c2N)c(C)c1,inactive
15,Cc1ccc(-c2noc(CNC(=O)c3ccoc3C)n2)cc1,inactive
16,Cc1sc2ncn(CC(=O)NCCN(C)C)c(=O)c2c1S(=O)(=O)N1CCC(C)CC1,inactive
17,CC(=O)c1ccccc1NC(=O)C1CC(=O)N(c2ccc3c(c2)OCCO3)C1 (stereo unspecified),inactive
18,Cc1ccc(-c2nc(CS(=O)CC(=O)NC3CCCC3)c(C)o2)cc1 (stereo unspecified),4.65 µM (active)
19,Cc1c(Br)c([N+](=O)[O-])nn1CC(=O)Nc1sc2c(c1C(=O)OC(C)C)CCC(C)C2 (stereo unspecified),inactive
20,CCc1cccc(CC)c1NC(=S)NCc1ccc2[nH]c(C)cc2c1,2.62 µM (active)
21,COc1ccc(OC)c(NC(=O)C2CCCN2S(=O)(=O)c2cccc3nsnc23)c1 (stereo unspecified),13.1 µM (active)
22,Cc1ccc(-c2nc(CS(=O)CC(=O)N3CCN(c4ncccn4)CC3)c(C)o2)cc1 (stereo unspecified),inactive
23,COc1cc2c(cc1OC)C(c1ccc(C)o1)CC(=O)N2 (stereo unspecified),13.1 µM (active)
24,COc1ccc(C2=NOC(COC(=O)c3ccc4ccccc4n3)C2)cc1 (stereo unspecified),inactive
25,COc1ccc(CNC(=O)C2CCN(S(C)(=O)=O)CC2)cc1,inactive
26,O=C(NCCc1ccccc1)Oc1ccc(Cl)cc1,inactive

row,SMILES,Potency
1,CCC(=O)Nc1ccc(C(=O)Nc2ccc3c(c2)C(=O)N(CC2CCCO2)C3=O)cc1 (stereo unspecified),inactive
2,CC(Sc1nnc(CNC(=O)c2ccccc2F)n1C)C(=O)Nc1nccs1 (stereo unspecified),inactive
3,CCCCCc1ccc(-c2cn(Cc3ccc4ccccc4c3)nn2)cc1,inactive
4,CC(=O)c1sc(N)nc1C,inactive
5,COc1ccccc1Oc1nc(-c2cccnc2)nc2ccccc12,inactive
6,COc1ccc(C)cc1N(C(=O)Cn1nnc(-c2ccc(C)o2)n1)C(C(=O)NC1CCCC1)c1ccncc1 (stereo unspecified),8.28 µM (active)
7,COc1ccc2[nH]c(=O)c(CN(CC3CCCO3)C(=O)Nc3ccccc3)cc2c1 (stereo unspecified),inactive
8,Cc1ccc2c(c1)N(CC(=O)N1CCCC(C)C1)C(=O)CO2 (stereo unspecified),inactive
9,Cc1ccc(NC(=O)COC(=O)CNC(=O)c2ccc(Cl)cc2Cl)cc1S(=O)(=O)N1CCOCC1,inactive
10,CN(C)S(=O)(=O)c1cccc(NC(=O)COC(=O)/C=C/c2cccs2)c1,inactive
11,CCO[C@H]1OC(C(=O)O)=C[C@@H](C2CCCCC2)[C@@H]1CCCO,inactive
12,Cc1cccc(CCNC(=O)Cn2ncc3c([nH]c4ccc(C)cc43)c2=O)c1,inactive
13,COc1ccccc1C(=O)NC(=O)COC(=O)C1CC1,inactive
14,CNC(=O)c1sc(NCc2ccccc2OC)nc1C,inactive
15,COc1ccc(S(=O)(=O)N2CCN(C(C)C(=O)Nc3ccc(C(C)C)cc3)CC2)cc1 (stereo unspecified),inactive
16,CC(=O)c1ccc(NC(=O)C2CC(=O)Nc3nc4ccccc4n32)cc1 (stereo unspecified),inactive
17,CCOC(=O)c1c(S(=O)(=O)NCC(=O)Nc2ccc(C)cc2)c(C)n(C)c1C,inactive
18,O=C1c2cccc3c([N+](=O)[O-])ccc(c23)C(=O)N1CC1CCCO1 (stereo unspecified),10.4 µM (active)
19,COc1ccc(-c2nc(SCC(=O)N3CCCC3)n[nH]2)cc1,inactive
20,Cc1cccc(NC(=O)Nc2cccc(Oc3c(F)c(F)c(F)c(F)c3F)c2)c1,2.08 µM (active)
21,CCCOc1ccc(NC(=O)C2CCCNC2=O)cc1 (stereo unspecified),inactive
22,Cc1nc(N2CCOCC2)c2c(C)c(C(=O)Nc3ccc(C(F)(F)F)cc3)sc2n1,inactive
23,COc1ccccc1-n1c(SCC(=O)O)nc2sc3c(c2c1=O)CCC3,inactive
24,COC(=O)c1c(NC(=O)CN2CCN(S(=O)(=O)c3ccccc3[N+](=O)[O-])CC2)sc2c1CCC(C)C2 (stereo unspecified),9.28 µM (active)
25,O=C(Cn1nc(C(=O)O)c2ccccc2c1=O)Nc1ccc(F)cc1,inactive
26,O=S(=O)(NCCS(=O)(=O)N1CCN(c2ccccc2)CC1)c1ccc(F)cc1,inactive

row,SMILES,Potency
1,CC1CCCCC1NC(=O)CN1CCC(O)(c2ccc3c(c2)OCO3)CC1 (stereo unspecified),13.1 µM (active)
2,Cc1ccc2nc(-c3ccncc3)cc(C(=O)Nc3ccc4c(c3)OCCO4)c2c1,inactive
3,CC1CC(C)CN(S(=O)(=O)c2cccc3nonc23)C1 (stereo unspecified),inactive
4,O=S(=O)(Nc1ccc2nc(N3CCOCC3)sc2c1)c1ccccc1,inactive
5,Cc1ccc2[nH]c(=O)c(CN(CC3COCCO3)C(=O)Nc3ccccc3C)cc2c1 (stereo unspecified),0.465 µM (active)
6,CCOC(=O)COc1ccc([N+](=O)[O-])cc1,0.415 µM (active)
7,CC(C)C(NC(=O)C1CCC(C(C)(C)C)CC1)C(=O)NCCCN1CCCCC1 (stereo unspecified),13.1 µM (active)
8,COC(=O)c1[nH]c2ccccc2c1NC(=O)CN1CCCc2ccccc21,3.29 µM (active)
9,COc1ccc(Cc2nnnn2CC(=O)O)cc1,1.65 µM (active)
10,O=C(CN1C(=O)NC2(CCCC2)C1=O)OCCOc1ccc(F)cc1,inactive
11,O=C1CC(c2cccc(Br)c2)C2=C(CCCC2=O)N1 (stereo unspecified),inactive
12,Cc1cc(C)c2c(-n3cccc3)c(NC(=O)OCc3ccccc3)sc2n1,13.1 µM (active)
13,COc1cc(C2NC(=O)NC(c3ccccc3)=C2C(C)=O)c(Br)cc1OCC(N)=O (stereo unspecified),inactive
14,COc1ccccc1OCCCC(=O)Nc1ccc2c(c1)OCCO2,inactive
15,O=C(COc1ccc(Cl)cc1)NCCS(=O)(=O)N1CCN(c2ccc(F)cc2)CC1,inactive
16,O=C(COC(=O)c1ccc([N+](=O)[O-])cc1Cl)NC(=O)c1ccccc1,inactive
17,O=C(CN1CCC(O)(c2ccccc2)CC1)Nc1ccc2c(c1)OCCO2,inactive
18,O=C1Nc2ccccc2/C1=C/c1ccnc2ccccc12,inactive
19,COc1ccc(CNC(=O)COC(=O)CCS(=O)(=O)c2ccc(C)cc2)cc1OC,inactive
20,O=C(COc1ccc(-n2cnnn2)cc1)Nc1ccccc1Cl,inactive
21,COc1ccc(N=Nc2c(-c3ccc(OC)cc3)[nH]oc2=O)cc1,inactive
22,CC(OC(=O)c1cc2ccccc2o1)C(=O)Nc1ccc(N2CCOCC2)cc1 (stereo unspecified),inactive
23,COc1ccc(S(=O)(=O)NCC(c2ccc(C)cc2)N2CCN(C)CC2)cc1OC (stereo unspecified),inactive
24,CCCOc1ccc(Cc2c(O)nc(N)[nH]c2=O)cc1C,inactive
25,CCCCN1CCNC1=S,inactive
26,COc1ccc(CCNC(=O)CS(=O)(=O)Cc2nc(-c3ccc(C)cc3)oc2C)cc1OC,inactive

row,SMILES,Potency
1,COC(=O)C1=C(c2ccc(F)cc2F)C[C@@H]2CC[C@H]1N2C(=O)NC1CC1,inactive
2,CCOC(=O)c1[nH]c2ccc(OC)cc2c1NC(=O)CCN1CCN(Cc2ccccc2)CC1,inactive
3,CC(=O)c1ccc(N2CCN(C(=O)c3ccc(Cl)c(S(=O)(=O)NC4CC4)c3)CC2)c(F)c1,inactive
4,Cc1cc(C)c(S(=O)(=O)c2cc(F)ccc2C)c(=O)[nH]1,inactive
5,COc1ccc(C)cc1NC(=O)CCCN1C(=O)NC(C)(C)C1=O,inactive
6,CCN(CC)S(=O)(=O)c1cc(C(=O)Nc2cc(S(=O)(=O)N3CCOCC3)ccc2N2CCCC2)ccc1F,2.62 µM (active)
7,Cc1cccc(C)c1NC(=O)CN(C)C(=O)CCC(=O)c1ccccc1,inactive
8,O=C(CN(C(=O)c1csnn1)c1ccc(Br)cc1)NC1CCCC1,inactive
9,Cc1nc(N)sc1N=Nc1c(C)n(C)n(-c2ccccc2)c1=O,inactive
10,Cc1nc2ccccc2n1CC(=O)N/N=C/c1cccnc1,inactive
11,Cc1ccc(N(C)C(=O)Oc2cccc3ccc(C)nc23)cc1,0.104 µM (active)
12,NC(=O)c1cc(S(=O)(=O)N2CCCC2)ccc1OCc1ccc(F)cc1,inactive
13,CCN(CC)S(=O)(=O)c1ccc(N2CCOCC2)c(C(=O)O)c1,inactive
14,COc1ccc(-c2nc(CS(=O)CC(=O)NCc3ccccc3)c(C)o2)cc1OC (stereo unspecified),13.1 µM (active)
15,OC(CNC1CCCCC1)c1ccccc1 (stereo unspecified),9.28 µM (active)
16,O=C(COC(=O)c1ccc(N2CCCC2=O)cc1)c1ccc(OC(F)F)cc1,inactive
17,CCCC(=O)N1CCC(CCC(=O)NC2CC2)CC1,inactive
18,COC(=O)CNC(=O)c1cc(-c2ccncc2)nc2ccccc12,inactive
19,COc1ccccc1N=C1SC(C)CN1C(=O)C1CCC1 (stereo unspecified),10.4 µM (active)
20,CN(C)c1ccc(NC(=O)CN2C3CCCC2CC(NC(=O)c2ccccc2)C3)cc1 (stereo unspecified),inactive
21,COc1cc(C(c2c(NC(=O)c3ccco3)sc(C)c2C)N2CCOCC2)cc(OC)c1OC (stereo unspecified),3.7 µM (active)
22,CCC(CC)C(=O)Nc1cccc(C(=O)N2CCCC2)c1,8.28 µM (active)
23,Cc1ccc(S(=O)(=O)c2c[nH]c3ccc(C)cc3c2=O)cc1,inactive
